Laboratory results taken from the supplement of paper PMC11732987, “Enantioselective OTUD7B fragment discovery through chemoproteomics screening and high-throughput optimisation” (Communications Chemistry, 2025).

Experiments:
Test in all cases: log2 ratio of Biotin-Ahx-Ub-VS probe labelling (fragment/DMSO); higher = less target engagement (more negative = stronger competition), active = hit call of the paper (q ≤ 0.05, log2 ratio ≤ -1)
Conditions in all cases: compound concentration: 200 uM; treatment time: 3 h
USP42 = biological target: T1, USP42 (UniProt Q9H9J4)
T1 sequence (whole entry): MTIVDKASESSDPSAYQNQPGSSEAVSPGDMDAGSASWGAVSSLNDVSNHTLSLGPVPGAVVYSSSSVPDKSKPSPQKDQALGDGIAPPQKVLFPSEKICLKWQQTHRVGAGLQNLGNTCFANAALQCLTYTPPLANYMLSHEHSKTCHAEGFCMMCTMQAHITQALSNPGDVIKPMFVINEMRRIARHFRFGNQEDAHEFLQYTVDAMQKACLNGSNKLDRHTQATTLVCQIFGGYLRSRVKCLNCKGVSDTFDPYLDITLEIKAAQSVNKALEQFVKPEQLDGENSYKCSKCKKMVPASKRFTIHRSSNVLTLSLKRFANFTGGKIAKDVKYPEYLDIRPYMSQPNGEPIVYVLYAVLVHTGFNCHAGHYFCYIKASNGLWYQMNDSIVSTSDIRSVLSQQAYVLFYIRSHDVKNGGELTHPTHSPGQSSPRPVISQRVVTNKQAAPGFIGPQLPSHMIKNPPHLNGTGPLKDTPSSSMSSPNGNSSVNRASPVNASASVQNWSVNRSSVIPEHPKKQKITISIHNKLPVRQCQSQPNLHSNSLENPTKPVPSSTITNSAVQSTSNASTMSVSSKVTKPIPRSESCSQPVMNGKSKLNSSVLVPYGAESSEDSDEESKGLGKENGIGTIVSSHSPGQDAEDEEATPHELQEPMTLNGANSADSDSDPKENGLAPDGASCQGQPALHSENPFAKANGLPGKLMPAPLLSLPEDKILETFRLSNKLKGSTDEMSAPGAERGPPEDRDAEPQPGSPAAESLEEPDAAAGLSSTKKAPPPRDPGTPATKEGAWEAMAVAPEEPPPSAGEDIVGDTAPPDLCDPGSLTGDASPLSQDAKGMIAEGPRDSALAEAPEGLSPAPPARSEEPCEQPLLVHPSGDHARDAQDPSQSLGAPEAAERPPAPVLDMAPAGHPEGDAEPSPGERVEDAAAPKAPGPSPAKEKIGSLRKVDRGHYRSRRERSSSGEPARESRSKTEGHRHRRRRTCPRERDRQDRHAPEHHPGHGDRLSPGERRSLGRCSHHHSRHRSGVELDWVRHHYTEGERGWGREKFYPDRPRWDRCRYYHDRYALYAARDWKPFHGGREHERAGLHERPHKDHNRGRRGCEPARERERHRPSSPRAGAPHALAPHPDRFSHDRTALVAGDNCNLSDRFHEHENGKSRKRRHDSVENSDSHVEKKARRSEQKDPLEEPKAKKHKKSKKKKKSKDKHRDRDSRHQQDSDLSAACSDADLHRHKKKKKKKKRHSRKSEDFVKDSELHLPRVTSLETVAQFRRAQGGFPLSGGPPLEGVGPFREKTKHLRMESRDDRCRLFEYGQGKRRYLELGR
How it was run: (§1)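 Using Biotin-Ahx-Ub-VS at 0.5 µM final for 1 h, DUBs were labelled in HEK293T lysate (495 µg per sample) that had first been treated in triplicate with fragment at 200 µM or vehicle for 3 h. NeutrAvidin enrichment, LysC and trypsin digestion and diaPASEF LC-MS/MS followed. Spectronaut label-free quantities were global-median-normalised. Values are average log2 fragment/vehicle ratios by unpaired t-test, using proteins with ≥2 unique peptides.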

USP46 = USP46 (UniProt P62068)
USP46, sequence (P62068 whole entry): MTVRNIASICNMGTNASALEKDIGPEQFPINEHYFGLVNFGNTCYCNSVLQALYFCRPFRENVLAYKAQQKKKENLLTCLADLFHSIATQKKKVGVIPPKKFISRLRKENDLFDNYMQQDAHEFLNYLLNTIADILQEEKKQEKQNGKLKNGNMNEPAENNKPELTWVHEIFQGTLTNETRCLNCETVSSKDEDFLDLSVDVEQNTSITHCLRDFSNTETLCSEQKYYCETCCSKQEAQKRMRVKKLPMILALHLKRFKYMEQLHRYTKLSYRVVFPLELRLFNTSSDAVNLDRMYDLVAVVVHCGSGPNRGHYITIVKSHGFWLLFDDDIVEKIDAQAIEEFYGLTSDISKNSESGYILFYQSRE
How it was run: as §1

USP47 = biological target: T2, USP47 (UniProt Q96K76)
T2 sequence (whole entry): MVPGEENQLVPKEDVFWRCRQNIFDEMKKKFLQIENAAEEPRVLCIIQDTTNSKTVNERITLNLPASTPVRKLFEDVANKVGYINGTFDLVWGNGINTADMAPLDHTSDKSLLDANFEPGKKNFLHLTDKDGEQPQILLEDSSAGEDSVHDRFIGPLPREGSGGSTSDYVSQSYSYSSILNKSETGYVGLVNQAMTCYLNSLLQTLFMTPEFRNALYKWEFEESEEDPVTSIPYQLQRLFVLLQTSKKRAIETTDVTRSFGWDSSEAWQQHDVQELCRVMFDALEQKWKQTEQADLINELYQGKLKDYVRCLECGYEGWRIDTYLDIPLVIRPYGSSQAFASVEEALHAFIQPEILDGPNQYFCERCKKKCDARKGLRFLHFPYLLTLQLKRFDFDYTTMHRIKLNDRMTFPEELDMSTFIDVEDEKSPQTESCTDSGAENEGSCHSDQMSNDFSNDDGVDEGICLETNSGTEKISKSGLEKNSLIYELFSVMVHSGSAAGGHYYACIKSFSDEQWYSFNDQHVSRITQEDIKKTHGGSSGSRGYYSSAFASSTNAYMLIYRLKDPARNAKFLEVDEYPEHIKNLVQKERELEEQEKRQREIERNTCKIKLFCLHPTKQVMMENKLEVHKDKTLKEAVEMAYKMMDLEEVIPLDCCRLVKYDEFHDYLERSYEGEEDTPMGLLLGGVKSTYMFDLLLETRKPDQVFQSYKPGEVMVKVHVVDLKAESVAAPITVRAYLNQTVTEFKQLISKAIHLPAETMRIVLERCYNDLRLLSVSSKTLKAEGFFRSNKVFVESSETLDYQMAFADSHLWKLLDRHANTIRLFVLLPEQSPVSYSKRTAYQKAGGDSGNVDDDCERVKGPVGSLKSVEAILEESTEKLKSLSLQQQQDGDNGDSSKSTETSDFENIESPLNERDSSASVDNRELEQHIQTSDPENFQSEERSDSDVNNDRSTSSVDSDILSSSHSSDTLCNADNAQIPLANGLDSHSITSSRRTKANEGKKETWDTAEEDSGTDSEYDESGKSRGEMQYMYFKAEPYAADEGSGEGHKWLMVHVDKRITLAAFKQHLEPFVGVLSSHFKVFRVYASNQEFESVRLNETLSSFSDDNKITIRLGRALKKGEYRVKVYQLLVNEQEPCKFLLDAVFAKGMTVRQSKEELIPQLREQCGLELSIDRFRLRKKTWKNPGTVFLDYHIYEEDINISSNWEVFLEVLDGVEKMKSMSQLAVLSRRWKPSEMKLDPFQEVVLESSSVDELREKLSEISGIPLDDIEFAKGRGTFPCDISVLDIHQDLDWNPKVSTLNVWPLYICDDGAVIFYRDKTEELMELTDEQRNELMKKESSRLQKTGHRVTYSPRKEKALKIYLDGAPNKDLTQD
How it was run: as §1

USP48 = biological target: T3, USP48 (UniProt Q86UV5)
T3 sequence (whole entry): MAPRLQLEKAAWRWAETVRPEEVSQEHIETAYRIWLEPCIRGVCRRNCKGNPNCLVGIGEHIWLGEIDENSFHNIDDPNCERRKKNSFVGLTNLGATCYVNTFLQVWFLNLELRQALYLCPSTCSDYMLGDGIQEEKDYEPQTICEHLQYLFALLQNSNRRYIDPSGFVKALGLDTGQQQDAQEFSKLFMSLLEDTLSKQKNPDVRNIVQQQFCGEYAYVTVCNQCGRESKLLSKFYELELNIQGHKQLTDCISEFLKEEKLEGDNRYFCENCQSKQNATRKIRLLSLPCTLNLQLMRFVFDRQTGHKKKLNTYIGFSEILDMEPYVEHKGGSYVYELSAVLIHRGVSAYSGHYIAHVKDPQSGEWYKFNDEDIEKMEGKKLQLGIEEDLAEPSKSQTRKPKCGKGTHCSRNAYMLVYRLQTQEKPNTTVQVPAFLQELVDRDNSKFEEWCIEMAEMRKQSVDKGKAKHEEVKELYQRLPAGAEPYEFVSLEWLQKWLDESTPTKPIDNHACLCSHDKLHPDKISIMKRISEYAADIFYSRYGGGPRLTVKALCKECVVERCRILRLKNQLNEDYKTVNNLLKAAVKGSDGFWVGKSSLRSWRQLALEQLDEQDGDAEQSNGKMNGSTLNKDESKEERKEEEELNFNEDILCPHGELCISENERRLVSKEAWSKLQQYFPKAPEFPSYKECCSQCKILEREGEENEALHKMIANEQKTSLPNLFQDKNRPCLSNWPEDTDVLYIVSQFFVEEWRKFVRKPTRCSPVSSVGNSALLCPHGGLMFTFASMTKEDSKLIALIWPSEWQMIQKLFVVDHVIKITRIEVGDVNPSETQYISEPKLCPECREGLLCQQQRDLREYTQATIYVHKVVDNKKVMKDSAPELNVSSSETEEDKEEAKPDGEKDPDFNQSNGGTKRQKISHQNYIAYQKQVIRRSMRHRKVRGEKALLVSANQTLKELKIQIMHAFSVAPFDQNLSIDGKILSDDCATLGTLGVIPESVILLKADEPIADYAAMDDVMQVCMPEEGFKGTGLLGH
How it was run: as §1

USP5 = biological target: T4, USP5 (UniProt P45974)
T4 sequence (whole entry): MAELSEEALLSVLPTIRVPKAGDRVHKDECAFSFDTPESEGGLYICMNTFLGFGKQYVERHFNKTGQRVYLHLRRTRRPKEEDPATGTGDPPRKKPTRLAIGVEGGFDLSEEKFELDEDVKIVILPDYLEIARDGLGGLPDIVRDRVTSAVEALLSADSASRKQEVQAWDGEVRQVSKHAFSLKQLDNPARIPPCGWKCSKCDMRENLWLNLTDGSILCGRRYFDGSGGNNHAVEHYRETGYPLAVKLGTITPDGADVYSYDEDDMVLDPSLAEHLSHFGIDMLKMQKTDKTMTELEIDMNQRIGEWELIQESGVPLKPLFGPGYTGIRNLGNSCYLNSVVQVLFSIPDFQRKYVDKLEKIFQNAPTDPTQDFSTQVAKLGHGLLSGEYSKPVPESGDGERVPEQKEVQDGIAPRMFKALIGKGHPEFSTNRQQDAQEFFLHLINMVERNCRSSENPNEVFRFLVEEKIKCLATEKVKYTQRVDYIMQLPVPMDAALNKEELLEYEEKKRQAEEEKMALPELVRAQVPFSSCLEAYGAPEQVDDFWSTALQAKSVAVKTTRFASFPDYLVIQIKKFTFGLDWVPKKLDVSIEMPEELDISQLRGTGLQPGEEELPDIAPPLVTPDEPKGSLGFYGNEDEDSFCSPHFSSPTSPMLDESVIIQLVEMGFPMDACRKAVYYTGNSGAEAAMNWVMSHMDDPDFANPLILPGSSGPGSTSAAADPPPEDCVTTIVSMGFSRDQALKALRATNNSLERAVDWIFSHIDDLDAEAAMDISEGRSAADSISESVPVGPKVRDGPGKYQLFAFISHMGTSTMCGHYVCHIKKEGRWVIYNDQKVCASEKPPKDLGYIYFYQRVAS
How it was run: as §1

USP54 = USP54 (UniProt Q70EL1)
USP54, sequence (Q70EL1 whole entry): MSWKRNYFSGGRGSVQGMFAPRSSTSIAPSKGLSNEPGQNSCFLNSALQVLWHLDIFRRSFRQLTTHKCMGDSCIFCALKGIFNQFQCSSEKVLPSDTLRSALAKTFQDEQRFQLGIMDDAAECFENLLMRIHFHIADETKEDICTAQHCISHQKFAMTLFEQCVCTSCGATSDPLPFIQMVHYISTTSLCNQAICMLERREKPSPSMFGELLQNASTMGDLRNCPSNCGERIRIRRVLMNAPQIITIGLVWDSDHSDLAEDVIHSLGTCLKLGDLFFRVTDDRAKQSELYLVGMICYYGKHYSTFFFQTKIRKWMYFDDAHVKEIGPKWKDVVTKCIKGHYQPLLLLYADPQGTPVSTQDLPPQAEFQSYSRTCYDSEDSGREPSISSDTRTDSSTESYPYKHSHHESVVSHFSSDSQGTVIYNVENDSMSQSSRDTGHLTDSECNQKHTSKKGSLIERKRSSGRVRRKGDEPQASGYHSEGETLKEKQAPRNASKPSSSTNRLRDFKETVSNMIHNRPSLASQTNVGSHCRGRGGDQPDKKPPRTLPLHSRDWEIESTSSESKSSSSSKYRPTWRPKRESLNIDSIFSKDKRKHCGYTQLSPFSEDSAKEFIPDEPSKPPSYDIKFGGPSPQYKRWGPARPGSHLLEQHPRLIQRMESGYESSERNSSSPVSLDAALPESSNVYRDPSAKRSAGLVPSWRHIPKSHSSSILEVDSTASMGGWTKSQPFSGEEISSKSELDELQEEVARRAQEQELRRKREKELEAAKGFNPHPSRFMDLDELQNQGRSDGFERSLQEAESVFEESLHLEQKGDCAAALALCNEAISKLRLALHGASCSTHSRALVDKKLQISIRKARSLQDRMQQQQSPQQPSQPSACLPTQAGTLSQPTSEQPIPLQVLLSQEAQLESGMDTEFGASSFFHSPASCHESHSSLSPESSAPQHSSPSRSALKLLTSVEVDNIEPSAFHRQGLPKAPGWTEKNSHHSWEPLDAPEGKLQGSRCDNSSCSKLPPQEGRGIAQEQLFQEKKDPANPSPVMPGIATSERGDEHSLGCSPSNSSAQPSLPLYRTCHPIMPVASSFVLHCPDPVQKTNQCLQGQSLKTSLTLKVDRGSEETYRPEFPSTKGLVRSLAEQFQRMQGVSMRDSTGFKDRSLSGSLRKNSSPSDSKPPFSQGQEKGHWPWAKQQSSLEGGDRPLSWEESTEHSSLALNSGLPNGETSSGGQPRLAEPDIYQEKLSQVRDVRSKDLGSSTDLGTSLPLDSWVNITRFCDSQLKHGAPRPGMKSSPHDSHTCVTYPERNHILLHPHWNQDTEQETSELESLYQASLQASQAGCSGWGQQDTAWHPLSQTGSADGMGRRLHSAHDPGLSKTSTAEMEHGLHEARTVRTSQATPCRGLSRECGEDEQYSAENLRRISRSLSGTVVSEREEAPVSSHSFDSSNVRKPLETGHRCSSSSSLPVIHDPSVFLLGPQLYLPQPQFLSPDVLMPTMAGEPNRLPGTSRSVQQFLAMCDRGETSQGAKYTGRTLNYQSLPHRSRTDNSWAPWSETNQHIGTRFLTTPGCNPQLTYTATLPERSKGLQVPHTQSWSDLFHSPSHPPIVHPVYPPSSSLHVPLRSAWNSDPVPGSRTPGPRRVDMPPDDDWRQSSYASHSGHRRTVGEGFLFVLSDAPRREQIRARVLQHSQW
How it was run: as §1

USP7 = USP7 (UniProt Q93009)
How it was run: as §1

USP8 = biological target: T5, USP8 (UniProt P40818)
T5 sequence (whole entry): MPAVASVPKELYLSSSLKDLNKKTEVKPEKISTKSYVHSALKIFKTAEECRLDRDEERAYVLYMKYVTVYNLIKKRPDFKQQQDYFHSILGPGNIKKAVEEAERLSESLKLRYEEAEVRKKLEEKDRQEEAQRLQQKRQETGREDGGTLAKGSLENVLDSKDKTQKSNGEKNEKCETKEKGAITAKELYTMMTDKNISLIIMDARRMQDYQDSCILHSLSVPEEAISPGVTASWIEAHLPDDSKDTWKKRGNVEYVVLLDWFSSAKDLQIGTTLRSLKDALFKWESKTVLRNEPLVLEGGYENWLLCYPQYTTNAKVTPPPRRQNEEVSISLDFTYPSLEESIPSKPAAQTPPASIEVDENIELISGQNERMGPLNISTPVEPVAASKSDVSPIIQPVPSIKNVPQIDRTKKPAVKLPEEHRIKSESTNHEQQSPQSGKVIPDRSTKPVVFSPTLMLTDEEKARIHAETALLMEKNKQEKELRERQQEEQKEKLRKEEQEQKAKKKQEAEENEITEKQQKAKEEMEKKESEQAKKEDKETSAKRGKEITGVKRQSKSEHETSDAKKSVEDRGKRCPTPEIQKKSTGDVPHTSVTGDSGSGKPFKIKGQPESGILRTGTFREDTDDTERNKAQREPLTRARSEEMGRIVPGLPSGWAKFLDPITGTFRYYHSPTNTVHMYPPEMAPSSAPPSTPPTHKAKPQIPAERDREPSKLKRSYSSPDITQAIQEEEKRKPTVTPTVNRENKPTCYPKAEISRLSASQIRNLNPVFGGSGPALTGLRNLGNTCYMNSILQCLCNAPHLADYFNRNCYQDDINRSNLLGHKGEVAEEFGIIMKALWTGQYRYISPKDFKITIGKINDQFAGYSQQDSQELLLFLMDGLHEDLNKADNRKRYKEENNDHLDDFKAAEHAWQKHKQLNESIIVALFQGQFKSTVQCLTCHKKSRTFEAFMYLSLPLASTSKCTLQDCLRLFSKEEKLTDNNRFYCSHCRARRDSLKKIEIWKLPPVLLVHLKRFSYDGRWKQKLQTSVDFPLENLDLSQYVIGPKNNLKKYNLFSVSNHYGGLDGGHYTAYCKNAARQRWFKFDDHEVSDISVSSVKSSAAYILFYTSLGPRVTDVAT
How it was run: as §1

USP9X = USP9X (UniProt Q93008)
USP9X, sequence (Q93008 whole entry): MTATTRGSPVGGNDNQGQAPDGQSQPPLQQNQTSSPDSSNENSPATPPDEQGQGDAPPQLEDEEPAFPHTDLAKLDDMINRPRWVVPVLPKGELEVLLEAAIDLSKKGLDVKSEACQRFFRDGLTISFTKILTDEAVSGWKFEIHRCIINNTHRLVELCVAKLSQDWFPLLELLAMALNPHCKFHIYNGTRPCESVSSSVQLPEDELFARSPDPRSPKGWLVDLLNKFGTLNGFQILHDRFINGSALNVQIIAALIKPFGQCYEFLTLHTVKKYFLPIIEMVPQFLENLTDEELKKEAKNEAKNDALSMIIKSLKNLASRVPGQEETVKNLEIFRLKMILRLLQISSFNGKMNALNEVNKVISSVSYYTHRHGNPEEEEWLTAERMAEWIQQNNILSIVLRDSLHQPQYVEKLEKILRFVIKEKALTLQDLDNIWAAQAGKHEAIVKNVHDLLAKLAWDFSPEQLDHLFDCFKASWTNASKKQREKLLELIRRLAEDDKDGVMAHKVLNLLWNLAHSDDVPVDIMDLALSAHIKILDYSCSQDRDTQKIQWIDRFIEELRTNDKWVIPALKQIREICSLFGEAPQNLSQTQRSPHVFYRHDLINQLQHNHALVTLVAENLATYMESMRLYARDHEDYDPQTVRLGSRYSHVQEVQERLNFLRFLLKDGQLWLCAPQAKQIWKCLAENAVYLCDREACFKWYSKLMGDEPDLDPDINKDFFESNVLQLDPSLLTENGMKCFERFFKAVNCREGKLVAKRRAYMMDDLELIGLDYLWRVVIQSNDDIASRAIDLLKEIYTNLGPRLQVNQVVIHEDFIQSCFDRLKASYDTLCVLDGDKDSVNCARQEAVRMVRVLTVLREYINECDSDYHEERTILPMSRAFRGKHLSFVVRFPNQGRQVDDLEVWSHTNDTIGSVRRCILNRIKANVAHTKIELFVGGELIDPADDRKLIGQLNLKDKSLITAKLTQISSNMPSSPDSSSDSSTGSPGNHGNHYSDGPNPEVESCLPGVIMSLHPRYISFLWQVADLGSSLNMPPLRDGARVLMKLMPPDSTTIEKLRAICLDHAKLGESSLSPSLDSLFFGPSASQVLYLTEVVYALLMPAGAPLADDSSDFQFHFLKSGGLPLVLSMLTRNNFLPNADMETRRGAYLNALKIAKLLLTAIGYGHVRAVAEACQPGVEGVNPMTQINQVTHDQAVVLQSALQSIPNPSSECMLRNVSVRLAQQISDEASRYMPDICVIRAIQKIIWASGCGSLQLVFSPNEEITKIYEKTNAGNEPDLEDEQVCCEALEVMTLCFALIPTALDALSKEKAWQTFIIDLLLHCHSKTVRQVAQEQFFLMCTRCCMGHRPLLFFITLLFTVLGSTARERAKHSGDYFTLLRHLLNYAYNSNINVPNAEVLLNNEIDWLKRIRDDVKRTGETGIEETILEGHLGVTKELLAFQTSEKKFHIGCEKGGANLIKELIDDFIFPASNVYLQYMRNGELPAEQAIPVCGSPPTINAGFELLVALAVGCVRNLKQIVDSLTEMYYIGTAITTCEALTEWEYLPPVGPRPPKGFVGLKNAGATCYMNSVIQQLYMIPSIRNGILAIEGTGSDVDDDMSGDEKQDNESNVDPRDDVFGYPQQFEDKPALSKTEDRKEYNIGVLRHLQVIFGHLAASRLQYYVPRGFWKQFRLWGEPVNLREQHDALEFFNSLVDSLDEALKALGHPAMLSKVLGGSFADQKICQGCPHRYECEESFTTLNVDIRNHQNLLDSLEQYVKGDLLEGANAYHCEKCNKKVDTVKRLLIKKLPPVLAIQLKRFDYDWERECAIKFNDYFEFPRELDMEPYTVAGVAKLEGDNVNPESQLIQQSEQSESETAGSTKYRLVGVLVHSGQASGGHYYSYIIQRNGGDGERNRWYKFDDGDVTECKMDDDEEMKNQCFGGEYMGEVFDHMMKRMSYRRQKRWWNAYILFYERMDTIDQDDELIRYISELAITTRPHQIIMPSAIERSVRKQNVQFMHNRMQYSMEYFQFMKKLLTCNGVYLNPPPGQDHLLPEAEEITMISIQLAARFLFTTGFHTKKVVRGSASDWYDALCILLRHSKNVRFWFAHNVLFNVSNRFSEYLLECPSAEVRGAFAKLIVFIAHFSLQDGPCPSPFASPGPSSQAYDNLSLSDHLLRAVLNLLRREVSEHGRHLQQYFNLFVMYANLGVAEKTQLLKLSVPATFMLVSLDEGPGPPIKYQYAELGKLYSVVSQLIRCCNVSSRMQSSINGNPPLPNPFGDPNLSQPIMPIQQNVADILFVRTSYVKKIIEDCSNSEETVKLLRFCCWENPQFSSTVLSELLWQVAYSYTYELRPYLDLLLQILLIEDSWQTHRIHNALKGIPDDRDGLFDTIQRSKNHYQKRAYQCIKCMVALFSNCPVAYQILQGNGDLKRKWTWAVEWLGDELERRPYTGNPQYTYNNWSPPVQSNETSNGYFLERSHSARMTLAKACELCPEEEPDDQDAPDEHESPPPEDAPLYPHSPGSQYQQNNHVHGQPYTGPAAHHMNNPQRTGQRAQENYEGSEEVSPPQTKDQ
How it was run: as §1

UniProt O00487 = biological target: UniProt O00487
UniProt O00487, sequence (O00487 whole entry): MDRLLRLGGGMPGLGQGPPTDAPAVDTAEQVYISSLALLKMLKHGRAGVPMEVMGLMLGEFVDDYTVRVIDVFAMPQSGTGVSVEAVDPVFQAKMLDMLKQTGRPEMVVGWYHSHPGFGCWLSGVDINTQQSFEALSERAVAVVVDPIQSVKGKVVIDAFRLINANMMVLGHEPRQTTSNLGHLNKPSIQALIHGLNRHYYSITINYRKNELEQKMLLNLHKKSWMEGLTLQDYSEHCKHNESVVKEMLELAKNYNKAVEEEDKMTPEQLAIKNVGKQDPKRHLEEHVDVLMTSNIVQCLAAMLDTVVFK
How it was run: as §1

Measured: log2 ratio of Biotin-Ahx-Ub-VS probe labelling

Cl.Cn1cnc2cc(CNC(=O)CCl)ccc21
inactive: USP42 0.00921 | USP46 -0.0392 | USP47 -0.0799 | USP48 0.192 | USP5 -0.445 | USP54 -0.109 | USP7 -0.083 | USP8 -0.103 | USP9X -0.0792 | UniProt O00487 -0.00543
